FAS TE block – blocks the thioesterase domain of human fatty acid synthase; P49327; recombinant FAS-TE, OMFH fluorogenic substrate, fluorescence endpoint; inhibition, % at 15 µM; actives 0.67% (n = 360,000); AID 602261;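 active = compounds whose normalised, plate-corrected inhibition of enzyme fluorescence in the single-dose primary screen is 50% or more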
NPR1 activator – GC-A (human) enzyme activation; actives 0.14% (n = 370,000); AID 1671463; P16066; HEK293 GC-A cells, cGMP TR-FRET, EC30 ANP; 0% at EC30 ANP, 100% saturating ANP; activation, % at 10 µM; in the data active = activation above about 40%
APOBEC3A inh – blocks human APOBEC3A ssDNA deamination | P31941 | recombinant A3A, FAM/TAMRA ssDNA deamination fluorescence | inhibition, % at 20 µM | actives 0.41% (n = 330,000) | AID 493011;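 active = at least 40% inhibition at 20 µM here, with at most 30% in a related deaminase screen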
Target sequence (P31941 whole entry, looked up): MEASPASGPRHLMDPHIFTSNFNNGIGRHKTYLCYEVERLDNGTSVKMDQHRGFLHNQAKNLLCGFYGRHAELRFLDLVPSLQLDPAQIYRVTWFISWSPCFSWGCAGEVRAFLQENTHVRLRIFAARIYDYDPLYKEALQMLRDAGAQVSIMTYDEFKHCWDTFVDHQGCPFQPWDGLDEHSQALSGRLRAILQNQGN
NPR2 activator – GC-B (human) receptor activation. HEK293-GC-B cells, CNP EC30, cGMP TR-FRET; 0% at EC30 CNP, 100% saturating CNP. actives 0.11% (n = 370,000). activation, % at 10 µM. P20594;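 active = activation at 10 µM reaching about 35% in either raw or pattern-adjusted values, limit read from the data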
A3G deaminase – inhibitors of human APOBEC3G DNA deaminase | Q9HC16 | recombinant A3G, ssDNA deamination FAM/TAMRA fluorescence | inhibition, % at 20 µM | actives 0.28% (n = 330,000) | AID 493012;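 active = inhibition of at least 40% at 20 µM, with no more than 30% in the related APOBEC3A deaminase screen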
Target sequence (Q9HC16 whole entry, looked up): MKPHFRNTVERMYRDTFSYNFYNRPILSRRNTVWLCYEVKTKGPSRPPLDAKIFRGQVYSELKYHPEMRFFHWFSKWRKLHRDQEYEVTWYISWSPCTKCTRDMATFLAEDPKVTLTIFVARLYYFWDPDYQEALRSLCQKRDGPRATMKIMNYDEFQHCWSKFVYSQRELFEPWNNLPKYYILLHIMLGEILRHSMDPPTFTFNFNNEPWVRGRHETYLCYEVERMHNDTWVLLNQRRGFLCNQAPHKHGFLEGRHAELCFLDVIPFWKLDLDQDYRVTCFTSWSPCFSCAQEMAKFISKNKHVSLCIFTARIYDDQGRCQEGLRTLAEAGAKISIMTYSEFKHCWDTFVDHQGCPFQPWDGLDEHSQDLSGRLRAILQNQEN
Each line names hits and unclear results; the compound was inactive in the other large screens. Only some compounds are listed: those with a hit (about 1.4% of all), similar ones and a draw of the others.

Cc1ccccc1C1C(C#N)=C2N=C(N)c3ccccc3N2C2=C1C(=O)CCC2 (stereo not drawn)	NPR2 activator 38.2
Cc1ccc(N2C(=O)C3C(C2=O)N2C(c4cccs4)C4C(=O)N(c5ccc(C)cc5)C(=O)C4N2C3c2cccs2)cc1 (stereo not drawn)	FAS TE block 83.7
Cc1c(Nc2cc(Cl)c3nonc3c2[N+](=O)[O-])c(=O)n(-c2ccccc2)n1C	NPR2 activator 36.5
CC(C)(C)c1ccc(-n2nc(C#N)c(Cl)cc2=O)cc1	NPR1 activator 68.6, NPR2 activator 74.5
C[C@@H]1CCCN1c1cccc2c1S(=O)(=O)N1CC[C@@H](C1)O2	none (no result: FAS TE block, APOBEC3A inh, A3G deaminase)
Oc1cccc(-c2nc3ccccc3s2)c1	none
CC(=O)N1c2ccccc2C(C)=NCC1C(=O)NC1CCCCC1 (stereo not drawn)	none (no result: FAS TE block, APOBEC3A inh, A3G deaminase)
COCCCn1c(-c2ccco2)nc2ccccc2c1=O	none
c1ccc(-c2cc(-c3nnc4sc(Cc5cccs5)nn34)[nH]n2)cc1	none (no result: FAS TE block, APOBEC3A inh, A3G deaminase)
CN1OC[C@@H]2CN3C(=Nc4cc(C(F)(F)F)cc(C(F)(F)F)c4)Sc4ccccc4[C@@H]3C[C@@H]21	none (no result: FAS TE block, APOBEC3A inh, A3G deaminase)
O=C(O)CCc1ccc(-c2ccc(Br)cc2)o1	NPR1 activator 44.1
COC(=O)Cn1cnc2c(NC(=O)c3ccccc3)ncnc21	none (no result: FAS TE block, APOBEC3A inh, A3G deaminase)
COc1ccc(N2C(=O)C(Cl)=C(Oc3cccc(OC)c3)C2=O)cc1	FAS TE block 52.3 (no result: NPR1 activator, NPR2 activator)
O=C(Cn1c(=O)oc2ccccc21)Nc1nc(-c2ccccc2)cs1	none
Nc1nc2c(ncn2[C@@H]2O[C@H](C(=O)N[C@@H](Cc3ccccc3)C(=O)NCC3CCCCC3)[C@@H](O)[C@H]2O)c(=O)[nH]1	none (no result: FAS TE block, APOBEC3A inh, A3G deaminase)
COc1ccc(C(=O)OCCc2ccc(O)cc2)cc1	none
CCN(C(=O)[C@@H](C1CC1)[C@@H](O)c1ccc(C(C)=O)cc1)c1ccccc1	none (no result: FAS TE block, APOBEC3A inh, A3G deaminase)
CCOC(=O)[C@@]12CCC3=C1N(CCC3)C(=O)[C@H](CC(=O)N1CCCCC1)C2	none (no result: FAS TE block, APOBEC3A inh, A3G deaminase)
CCOC(=O)N1CCN(CCC(=O)c2ccc(Cl)cc2)CC1	NPR1 activator 64.8
COC(=O)[C@H](Cc1ccccc1)N1CC=CS1(=O)=O	none (no result: FAS TE block, APOBEC3A inh, A3G deaminase)
CC(NC(=O)/C(C#N)=C/c1ccc(Cl)c([N+](=O)[O-])c1)c1ccccc1 (stereo not drawn)	NPR1 activator 54.6 (no result: FAS TE block)
Cc1cc(C(=O)Cn2ncc(Cl)c(Cl)c2=O)c(C)n1CC(F)(F)F	NPR1 activator 45.1, NPR2 activator 55.9
O=C(NN=Cc1ccc(O)cc1)c1cc(-c2ccc(Cl)cc2)n[nH]1	none (no result: FAS TE block, APOBEC3A inh, A3G deaminase)
O=S1(=O)c2ccc(Br)cc2OC[C@@H](Cc2ccccc2)N1Cc1cn(Cc2ccc(Cl)cc2)nn1	none (no result: FAS TE block, APOBEC3A inh, A3G deaminase)
CC1(C)CC(NNCCC#N)=CC(=[N+]2CCCC2)C1	none
Nc1[nH]c(C(=O)c2ccccc2)c(-c2ccc(O)cc2)c1C(=O)NCCc1c[nH]c2ccccc12	none (no result: FAS TE block, APOBEC3A inh, A3G deaminase)
O=C(Nc1ccc([N+](=O)[O-])cc1)/C(=C/c1cccc([N+](=O)[O-])c1)NC(=O)C1CCCCC1	FAS TE block 59.0
CCOC(=O)N1CCN(CCC(=O)c2ccc(Br)cc2)CC1	NPR1 activator 53.1
Cc1cc(N2CCN(CC(C)(C)O)C[C@H]2C)ccc1N1CCN(Cc2ccccc2)[C@@H](C)C1	none (no result: FAS TE block, APOBEC3A inh, A3G deaminase)
Cc1ccccc1S(=O)(=O)N(C)C[C@@H]1OCc2cn(nn2)CCCC(=O)N([C@@H](C)CO)C[C@H]1C	none (no result: FAS TE block, APOBEC3A inh, A3G deaminase)
CCOC(=O)Cn1cc(CN2CCS(=O)(=O)N(Cc3ccc(Cl)cc3)C(C(=O)OC)C2)nn1 (stereo not drawn)	none (no result: FAS TE block, APOBEC3A inh, A3G deaminase)
O=C(O)CCc1ccc(-c2ccc(Cl)cc2)o1	NPR1 activator 45.0
O=C1OCCC1Sc1nc2cc(Cl)ccc2s1 (stereo not drawn)	NPR2 activator 54.1
COc1cc(C(C)=O)ccc1Oc1ncnc2c1cnn2-c1ccc(F)cc1	NPR1 activator 47.1
Cc1ccc2nc(CSc3nc(C)cc(C)c3C#N)[nH]c2c1	FAS TE block 78.5
COCCCN1C(=O)[C@H](CC(=O)NCc2cccc3ccccc23)[C@]2(C(=O)OC)CCCCC=C12	none (no result: FAS TE block, APOBEC3A inh, A3G deaminase)
CCOC(=O)C1=C(N)Oc2cc(O)ccc2C1c1ccc(C)cc1 (stereo not drawn)	NPR1 activator 48.6
Brc1ccc(N2O[C@H]3C=C[C@@H]2C3)nc1	none (no result: FAS TE block, APOBEC3A inh, A3G deaminase)
Cc1ccc(NC(=S)NNc2ccc([N+](=O)[O-])cc2S(=O)(=O)Nc2ccccc2C(=O)O)cc1C	FAS TE block 61.8 (no result: APOBEC3A inh, A3G deaminase)
CCn1nc([N+](=O)[O-])c2c(-c3nc4ccccc4o3)c(N)n(CCCOC)c2c1=O	NPR1 activator 46.3
CCOC(=O)CCSc1nc(-c2ccc3c(c2)OCO3)cc(C(F)(F)F)c1C#N	NPR1 activator 42.0
CCC(=O)c1ccc(N2CCN(C(=O)c3cc([N+](=O)[O-])ccc3N3CCN(C)CC3)CC2)c(F)c1	FAS TE block 69.6
O=C(c1cnn2c(-c3ccccc3)cc(-c3ccccc3)nc12)N1CCN(Cc2ccccc2)CC1	NPR2 activator 35.1
CCOC(=O)CN1CCC(c2cc(-c3ccc(Cl)cc3)n[nH]2)CC1	NPR1 activator 62.0
COC(=O)c1ccc(-c2nc3cc(Cl)c(N)cc3s2)cc1	NPR1 activator 51.5
Cc1csc(NC(=O)CN(C)S(=O)(=O)c2cccc3cccnc23)n1	none
NC(=O)c1c(N)[nH]c(C(=O)c2ccccc2)c1-c1ccccc1	none (no result: FAS TE block, APOBEC3A inh, A3G deaminase)
COc1ccc(C(F)(F)F)cc1NC(=O)C(OC(=O)CNC(=O)c1ccccc1)c1ccccc1 (stereo not drawn)	none (no result: FAS TE block, APOBEC3A inh, A3G deaminase)
CCOc1cc(S(=O)(=O)Nc2cc(C)cc(C)c2)ccc1Cl	NPR2 activator 47.3
CC1Oc2cc3oc4c(O)c(O)ccc4c(=O)c3c(O)c2C1(C)C (stereo not drawn)	FAS TE block 52.3 (no result: NPR1 activator, NPR2 activator)
Cc1cc(C)n(-c2nc3ccccc3nc2N2CCN(S(=O)(=O)c3ccc4ccccc4c3)CC2)n1	FAS TE block 66.7
N#Cc1c(N)n(Cc2ccccc2)c(=O)c2cc([N+](=O)[O-])ccc12	NPR1 activator 47.2
COc1cc2c(cc1OC)CN(CCC(=O)c1ccc(Br)cc1)CC2	NPR1 activator 42.1
Cc1ccccc1C(C(=O)NC1CCCC1)N(C(=O)Cc1cccs1)c1ccc2c(c1)OCCO2 (stereo not drawn)	FAS TE block 53.9
CSc1ccccc1OCc1cc(C(=O)N[C@H]2CCCCNC2=O)no1	NPR1 activator 62.1
COc1ccccc1CCn1cnc(-c2cccc(Br)c2)c1CC(C)C	none (no result: FAS TE block, APOBEC3A inh, A3G deaminase)
COC(=O)C1=C(C)N(Cc2ccccc2)C(=O)N[C@H]1c1ccccc1	none
O=C(CCSC1=NCCCN1)c1ccc(F)cc1	NPR1 activator 78.3 (no result: APOBEC3A inh, A3G deaminase)
COc1ccc(C(=O)CSc2nnc(-c3n[nH]c4c3CCC4)n2N)cc1OC	NPR2 activator 43.6 (no result: FAS TE block, APOBEC3A inh, A3G deaminase)
Cc1cccc(-n2c(SCC(=O)O)nc3sc4c(c3c2=O)CCCC4)c1	NPR2 activator 45.5
CCN1C(=S)N[C@@H](c2cccc(F)c2)C(C(=O)OC)=C1C	NPR2 activator 45.4
